This is a sample that favours compounds with a hit; in the whole collection about 32% have one here.
CYP2C19 inhib – blockers of cytochrome P450 2C19 activity – biochemical, luminescence, ADME assay, primary screen; CYP2C19 Supersomes, luciferin-H EGE luminescence, 30 min; 96,000 compounds, 21% hits; AID 778, 2007; P33261; inhibition, % at 5 µM;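 active means CYP2C19 inhibition above a set limit at 5 µM in the primary screen, cut at about 50% in these data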
Target sequence (P33261 whole entry, looked up): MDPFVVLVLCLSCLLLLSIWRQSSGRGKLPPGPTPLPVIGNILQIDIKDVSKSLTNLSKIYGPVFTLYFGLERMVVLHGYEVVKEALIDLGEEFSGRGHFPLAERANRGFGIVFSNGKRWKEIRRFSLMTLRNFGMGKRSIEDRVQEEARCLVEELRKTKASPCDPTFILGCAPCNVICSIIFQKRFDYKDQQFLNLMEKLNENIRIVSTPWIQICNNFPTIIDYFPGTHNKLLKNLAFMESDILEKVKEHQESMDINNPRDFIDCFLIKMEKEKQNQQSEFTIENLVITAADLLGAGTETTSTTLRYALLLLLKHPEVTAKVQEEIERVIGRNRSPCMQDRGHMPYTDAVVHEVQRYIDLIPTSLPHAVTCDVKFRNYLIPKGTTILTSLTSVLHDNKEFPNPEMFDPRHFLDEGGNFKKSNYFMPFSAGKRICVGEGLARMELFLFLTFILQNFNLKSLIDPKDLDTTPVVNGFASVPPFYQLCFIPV
CYP2C9 activ – human CYP2C9 activators, primary screen, biochemical, luminescence. 96,000 compounds, 1.4% hits. AID 1024, 2008. recombinant CYP2C9, luciferin-H conversion; stronger effect = higher value; factor 1 = untreated enzyme, 0 = blocked. activation factor at 5 µM;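 active means activation factor of 2 or more for CYP2C9 at a 5 µM dose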
CYP2C9 inhib – blockers of cytochrome P450 2C9 activity – biochemical, luminescence, ADME assay, primary screen. CYP2C9 Supersomes, luciferin-H conversion. inhibition, % at 5 µM. P11712. 96,000 compounds, 20% hits;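 active means blocking of liver enzyme CYP2C9 beyond about 50% at 5 µM, limit read from the data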
CYP2C19 activ – human CYP2C19 activators, primary screen, biochemical, luminescence | activation factor at 5 µM | recombinant CYP2C19, luciferin-H EGE luminescence; stronger effect = higher value; 0 = fully inhibited enzyme, 1 = untreated enzyme | AID 1025, 2008 | 96,000 tested, under 10 active | Cytochrome P450 2C19 (Homo sapiens), P33261;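 active means activation factor of at least 2 at 5 µM in the primary screen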
PostGolgi ctrl – growth inhibition of yeast control strain, primary screen, counter-screen for post-Golgi transport modulator project; efflux-deficient yeast background strain, growth absorbance A615, 16 h; inhibition, % at 10 µM; 98,000 compounds, 5% hits; AID 738, 2007
PostGolgi yeast – phenotypic screen on post-Golgi transport, primary screen; post-Golgi transport phenotypic cell assay; inhibition, % at 10 µM; 98,000 compounds, 0.9% hits;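 further: yeast cells grown in 1536-well plates; yeast grown about 18 h at 30C before absorbance read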
Each line names hits and unclear results; the compound was inactive in the other large screens. Unless noted, no stated cut-off is given here; in the data, active means inhibition above about 30%; inactive means the rest.

COc1cc2c(cc1OC)-c1cc(NC3CCCCCCC3)nc(=O)n1CC2	CYP2C9 inhib 51
CC(=O)Nc1ccc(NS(=O)(=O)c2ccc3ccccc3c2)cc1	CYP2C19 inhib 99, CYP2C9 inhib 75
CCC(=O)N1CCN(c2nc3ccccc3s2)CC1	none
O=C(Nc1ccccc1F)c1ccc(S(=O)(=O)NCC2CCCO2)cc1 (stereo unspecified)	none
COc1ccc(-c2nc(CN3CCC(C(=O)N4CCc5ccccc54)CC3)c(C)o2)cc1OC	none
COc1ccc(NC(=S)N2CCN(C/C=C/c3ccccc3)CC2)cc1OC	none
Cc1ccc(-n2nnnc2-c2cnc(-c3cccnc3)nc2C(F)(F)F)cc1	CYP2C9 inhib 60.2
CC1CC(=O)c2cnc(N3CCOCC3)nc2C1 (stereo unspecified)	none
CCCCCn1c(N(C)Cc2ccccc2)nc2c1c(=O)[nH]c(=O)n2C	none
O=C(C1CCC(CNS(=O)(=O)c2cccc3nsnc23)CC1)N1CC=C(c2ccccc2)CC1 (stereo unspecified)	CYP2C19 inhib 86.9, CYP2C9 inhib 71.4
COc1ccc(-c2nnc3n2N=C(C)CS3)cc1OC	none
COc1cc2c(cc1OC)CN(c1ccc(-c3ccccc3OC)nn1)CC2	CYP2C19 inhib 62, CYP2C9 activ 2.4
Cn1cc([N+](=O)[O-])c(C(=O)Nc2nc(-c3ccc(Cl)cc3)cs2)n1	PostGolgi ctrl 39.5
N#CCCn1c(SCC(=O)c2c[nH]c3ccccc23)nc2ccccc21	CYP2C19 inhib 70.4
CC(=O)Nc1cc(-c2nn(C)c(=O)c3ccccc23)ccc1N1CCCCC1	CYP2C9 inhib 57.3
O=C(CSc1nc2ccc([N+](=O)[O-])cc2[nH]1)NCCc1ccccc1	CYP2C19 inhib 82, CYP2C9 inhib 81
CC(C)Cn1c(=O)c(C(=O)Nc2cnccn2)c(O)c2ccccc21	PostGolgi ctrl 39
Cc1cc(N)c(-n2cc3c(=O)n(C)c(=O)n(C)c3c2)cc1C	PostGolgi ctrl 32
CSCC[C@H](NC(=O)OC(C)(C)C)C(=O)N/N=C/c1c(C)[nH]c(=O)[nH]c1=O	none
COc1cccc(NC(=O)c2ccccc2-c2nc(-c3ccc(Cl)cc3)no2)c1	CYP2C19 inhib 69.0, CYP2C9 inhib 83.2, PostGolgi ctrl 35.4
CN(C)C(=O)C12CCC(C)(c3nc4ccccc4nc31)C2(C)C (stereo unspecified)	none
C[N+]1=C2CCCCCN2C(O)(c2ccccc2)C1 (stereo unspecified)	none
Cc1ccccc1-c1nc(CS(=O)CC(=O)NCc2ccccc2)c(C)o1 (stereo unspecified)	CYP2C19 inhib 78, CYP2C9 inhib 76
CCN(CC)C(=O)N1CCN(S(=O)(=O)c2ccc(C)cc2)CC1	none
CC(C)COC(=O)NCCOC(=O)Nc1cccc(Cl)c1	CYP2C19 inhib 95, CYP2C9 inhib 80
COc1cc2c(C(=O)N3CCN(c4ccccc4)CC3)c(C)oc2cc1Br	CYP2C19 inhib 58.7, CYP2C9 inhib 78.8, PostGolgi ctrl 34.6
CC1=C(C(=O)Nc2ccccn2)C(c2ccc(Br)cc2)n2ncnc2N1 (stereo unspecified)	none
CCOC(=O)c1ccc(NCc2ccc3c(c2)OCO3)cc1	none
Cn1c(=O)c2c(nc(Br)n2CCSc2nnnn2-c2ccccc2)n(C)c1=O	none
Cc1cc(NC(=O)c2cc(-c3ccco3)on2)nn1Cc1ccc(Cl)cc1	none
Cn1c(SCC(=O)N2CCc3ccccc3C2)nnc1-c1cccs1	none
O=C(Nc1cccc(Cl)c1)N1CCN(c2ncccn2)CC1	CYP2C19 inhib 89, CYP2C9 inhib 56
CSc1ccc(/C=C/C(=O)c2ccc(NC(=O)Cc3ccccc3)cc2)cc1	none
O=C(COc1ccc(F)c(Cl)c1)c1ccc[nH]1	CYP2C19 inhib 74
CC1CC(NS(=O)(=O)c2cccs2)CC(C)(C)C1 (stereo unspecified)	CYP2C19 inhib 53.0
COC(=O)Cn1c(CN2CCN(c3ccc(F)cc3)CC2)nc2c1c(=O)n(C)c(=O)n2C	none
CCNC(=O)NC(=O)C(C)Sc1nc2ccccc2n1CC(C)C (stereo unspecified)	PostGolgi ctrl 32
O=C1c2ccccc2C(=O)N1CCSc1nncs1	none
CC1CCN(CC(=O)n2c3c(c4ccccc42)CCCC3)CC1	CYP2C19 inhib 67.5
CC1CCCN(S(=O)(=O)c2ccc(S(=O)(=O)N3CCCN(Cc4ccccc4)C3)cc2)C1 (stereo unspecified)	CYP2C19 inhib 95, CYP2C9 inhib 85 (no result: PostGolgi ctrl, PostGolgi yeast)
CCCc1cc(SCC(=O)Nc2c(C)n(C)n(-c3ccccc3)c2=O)n2c(nc3ccccc32)c1C#N	none
Cc1cc(C=C2C(=O)c3ccccc3C2=O)c(C)n1-c1ccccc1	none
CCOC(=O)c1c(C)n(C)c2ccc(OCC(O)CN3C(=O)c4ccccc4S3(=O)=O)cc12 (stereo unspecified)	CYP2C9 inhib 73
COc1ccc(Cn2nnnc2C(c2cccs2)N2CCN(c3ccccc3)CC2)cc1 (stereo unspecified)	none
O=C(Nc1ccncc1)C1(c2ccccc2)CCCC1	CYP2C19 inhib 100, CYP2C9 inhib 95
O=C1C2C3c4ccccc4C(c4ccccc43)C2C(=O)N1c1cccc2cccnc12 (stereo unspecified)	none
CCCCCC(=O)Nc1ccc(S(=O)(=O)Nc2nccnc2OC)cc1	none
COc1ccc(C2(C(=O)NC(C)C)CCCC2)cc1OC	none
CCN1CCN(CC(=O)n2c3c(c4ccccc42)CC(C)CC3)CC1 (stereo unspecified)	CYP2C19 inhib 51.3
Cc1nc2nc(-c3ccco3)[nH]n2c(=O)c1C	none
C=C(C)COc1ccc(-c2[nH]ncc2Oc2cccc(OC)c2)c(O)c1	CYP2C19 inhib 93.3, CYP2C9 inhib 99.7, PostGolgi ctrl 30.4
O=C(O)Cc1ccc2c(c1)N(S(=O)(=O)c1cccc(C(F)(F)F)c1)CC(C(=O)O)O2 (stereo unspecified)	none
O=C(CCC1CCCC1)NC1CCCCC1	CYP2C19 inhib 57
NCCCCCc1nnc(SCc2cccc(Cl)c2)o1	CYP2C19 inhib 64.7
COc1ccc(/C=N/c2nc3ccccc3n2C)cc1OC	none
CC(C)(C)c1nn(-c2ccccc2)c2[nH]c(=O)c(CNCc3ccco3)cc12	CYP2C9 inhib 62
CCOC(=O)c1c(CN2CCOCC2)oc2ccc(OC)cc12	none
CCC(=O)Nc1ccc(NC(=O)C23CC4CC(CC(C4)C2)C3)cn1	none
CCN(CC)C(=O)CN(c1ccc(F)c(Cl)c1)S(C)(=O)=O	none
CCOC(=O)c1c(NC(=O)CCN2C(=O)c3ccccc3C2=O)sc(C(=O)OC(C)C)c1C	CYP2C9 inhib 60.0
